# Measurements: PubChem BioAssay AID1159580 (chemical genetic matrix, 2015)
# The campaign covered roughly 5,500 compounds. About 2,000 (36%) were called active. Another 18% or so got no clear call; they are omitted. The list shows a part of the results. A number with no mark means an inactive call. No stated cut-off is given here; in the data, active means normalized growth mostly below about 0.91 (no sharp cut-off); inconclusive means no clear call, values can overlap the other calls; inactive means mostly above about 0.92.
# Assay: chemical genetic growth profiling, strain panel (AID 1159580);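 further: tested at 20 µM; growth read once vehicle control cultures reached saturation at 30 °C; 1 = growth at the plate median or of vehicle wells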
# Details: growth OD
structure (smiles),measurement,setting,value
O=C1OCCN1/N=C\c1ccc([N+](=O)[O-])o1,normalized growth,"S. cerevisiae deletion strains, locus YJR075W, strain HOC1, stronger effect = lower value",0.981
same,normalized growth,"S. cerevisiae deletion strains, locus YKL009W, strain mrt4, stronger effect = lower value",0.915
same,normalized growth,"S. cerevisiae deletion strains, locus YKL068W, stronger effect = lower value",0.999
same,normalized growth,"S. cerevisiae deletion strains, locus YKL085W, strain MDH1 (second series), stronger effect = lower value",0.99
same,normalized growth,"S. cerevisiae deletion strains, locus YKL085W, strain MDH1, stronger effect = lower value",0.99
same,normalized growth,"S. cerevisiae deletion strains, locus YKL160W, strain elf1, stronger effect = lower value",0.984
same,normalized growth,"S. cerevisiae deletion strains, locus YKR001C, strain vps1, stronger effect = lower value",0.938
same,normalized growth,"S. cerevisiae deletion strains, locus YKR026C, strain gcn3, stronger effect = lower value",1
same,normalized growth,"S. cerevisiae deletion strains, locus YKR091W, strain srl3, stronger effect = lower value",0.997
same,normalized growth,"S. cerevisiae deletion strains, locus YLL001W, strain dnm1, stronger effect = lower value",0.978
same,normalized growth,"S. cerevisiae deletion strains, locus YLL026W, stronger effect = lower value",0.988
same,normalized growth,"S. cerevisiae deletion strains, locus YLL041C, strain sdh2, stronger effect = lower value",1
same,normalized growth,"S. cerevisiae deletion strains, locus YLR027C, strain aat2, stronger effect = lower value",0.955
same,normalized growth,"S. cerevisiae deletion strains, locus YLR039C, strain RIC1, stronger effect = lower value",0.657 (active)
same,normalized growth,"S. cerevisiae deletion strains, locus YLR058C, strain SHM2, stronger effect = lower value",0.967
same,normalized growth,"S. cerevisiae deletion strains, locus YLR102C, strain apc9, stronger effect = lower value",0.988
same,normalized growth,"S. cerevisiae deletion strains, locus YLR113W, strain HOG1, stronger effect = lower value",0.869
same,normalized growth,"S. cerevisiae deletion strains, locus YLR221C, strain rsa3, stronger effect = lower value",0.975
same,normalized growth,"S. cerevisiae deletion strains, locus YLR258W, strain gsy2, stronger effect = lower value",0.976
same,normalized growth,"S. cerevisiae deletion strains, locus YLR262C, strain YPT6 (second series), stronger effect = lower value",0.888
same,normalized growth,"S. cerevisiae deletion strains, locus YLR262C, strain YPT6, stronger effect = lower value",0.683
same,normalized growth,"S. cerevisiae deletion strains, locus YLR268W, strain sec22, stronger effect = lower value",0.831 (active)
same,normalized growth,"S. cerevisiae deletion strains, locus YLR320W, strain mms22, stronger effect = lower value",0.956
same,normalized growth,"S. cerevisiae deletion strains, locus YLR330W, strain CHS5, stronger effect = lower value",1
same,normalized growth,"S. cerevisiae deletion strains, locus YLR342W, strain FKS1 (second series), stronger effect = lower value",0.943
same,normalized growth,"S. cerevisiae deletion strains, locus YLR342W, strain FKS1, stronger effect = lower value",1
same,normalized growth,"S. cerevisiae deletion strains, locus YLR357W, strain rsc2, stronger effect = lower value",1.03
same,normalized growth,"S. cerevisiae deletion strains, locus YLR370C, strain arc18, stronger effect = lower value",0.942
same,normalized growth,"S. cerevisiae deletion strains, locus YLR371W, strain rom2, stronger effect = lower value",0.99
same,normalized growth,"S. cerevisiae deletion strains, locus YLR384C, strain iki3, stronger effect = lower value",1
same,normalized growth,"S. cerevisiae deletion strains, locus YLR418C, strain cdc73, stronger effect = lower value",0.847
same,normalized growth,"S. cerevisiae deletion strains, locus YML016C, strain PPZ1, stronger effect = lower value",0.987
same,normalized growth,"S. cerevisiae deletion strains, locus YML032C, strain rad52, stronger effect = lower value",0.494 (active)
same,normalized growth,"S. cerevisiae deletion strains, locus YML120C, strain ndi1, stronger effect = lower value",0.965
same,normalized growth,"S. cerevisiae deletion strains, locus YML124C, strain tub3, stronger effect = lower value",1.01
same,normalized growth,"S. cerevisiae deletion strains, locus YMR058W, strain fet3, stronger effect = lower value",0.79 (active)
same,normalized growth,"S. cerevisiae deletion strains, locus YMR078C, strain ctf18, stronger effect = lower value",0.976
same,normalized growth,"S. cerevisiae deletion strains, locus YMR125W, strain sto1, stronger effect = lower value",0.93
same,normalized growth,"S. cerevisiae deletion strains, locus YMR129W, stronger effect = lower value",1
same,normalized growth,"S. cerevisiae deletion strains, locus YMR205C, strain PFK2, stronger effect = lower value",1.02
same,normalized growth,"S. cerevisiae deletion strains, locus YMR223W, strain ubp8, stronger effect = lower value",0.91
same,normalized growth,"S. cerevisiae deletion strains, locus YMR231W, strain pep5, stronger effect = lower value",0.998
same,normalized growth,"S. cerevisiae deletion strains, locus YMR307W, strain GAS1, stronger effect = lower value",0.761
same,normalized growth,"S. cerevisiae deletion strains, locus YNL067W, strain RPL9B, stronger effect = lower value",0.97
same,normalized growth,"S. cerevisiae deletion strains, locus YNL071W, strain lat1, stronger effect = lower value",0.997
same,normalized growth,"S. cerevisiae deletion strains, locus YNL128W, strain TEP1, stronger effect = lower value",0.997
same,normalized growth,"S. cerevisiae deletion strains, locus YNL153C, strain GIM3, stronger effect = lower value",0.842 (active)
same,normalized growth,"S. cerevisiae deletion strains, locus YNL183C, strain NPR1, stronger effect = lower value",0.848
same,normalized growth,"S. cerevisiae deletion strains, locus YNL209W, strain ssb2, stronger effect = lower value",0.979
same,normalized growth,"S. cerevisiae deletion strains, locus YNL233W, strain BNI4, stronger effect = lower value",0.987
same,normalized growth,"S. cerevisiae deletion strains, locus YNL248C, strain rpa49, stronger effect = lower value",0.84 (active)
same,normalized growth,"S. cerevisiae deletion strains, locus YNL250W, strain rad50, stronger effect = lower value",0.713 (active)
same,normalized growth,"S. cerevisiae deletion strains, locus YNL271C, strain bni1, stronger effect = lower value",0.978
same,normalized growth,"S. cerevisiae deletion strains, locus YNL298W, strain CLA4, stronger effect = lower value",0.95
same,normalized growth,"S. cerevisiae deletion strains, locus YNL307C, strain MCK1, stronger effect = lower value",0.955
same,normalized growth,"S. cerevisiae deletion strains, locus YNL322C, strain KRE1 (second series), stronger effect = lower value",0.992
same,normalized growth,"S. cerevisiae deletion strains, locus YNL322C, strain KRE1, stronger effect = lower value",0.999
same,normalized growth,"S. cerevisiae deletion strains, locus YNR049C, strain mso1, stronger effect = lower value",1.02
same,normalized growth,"S. cerevisiae deletion strains, locus YNR052C, strain pop2, stronger effect = lower value",0.899 (active)
same,normalized growth,"S. cerevisiae deletion strains, locus YOL006C, strain TOP1, stronger effect = lower value",0.891
same,normalized growth,"S. cerevisiae deletion strains, locus YOL012C, strain htz1",1.16
same,normalized growth,"S. cerevisiae deletion strains, locus YOL147C, strain pex11, stronger effect = lower value",0.991
same,normalized growth,"S. cerevisiae deletion strains, locus YOR001W, strain rrp6, stronger effect = lower value",0.904
same,normalized growth,"S. cerevisiae deletion strains, locus YOR061W, strain CKA2, stronger effect = lower value",0.988
same,normalized growth,"S. cerevisiae deletion strains, locus YOR069W, strain VPS5, stronger effect = lower value",0.992
same,normalized growth,"S. cerevisiae deletion strains, locus YOR070C, strain gyp1, stronger effect = lower value",1.01
same,normalized growth,"S. cerevisiae deletion strains, locus YOR080W, strain dia2, stronger effect = lower value",0.986
same,normalized growth,"S. cerevisiae deletion strains, locus YOR083W, strain WHI5, stronger effect = lower value",0.962
same,normalized growth,"S. cerevisiae deletion strains, locus YOR106W, strain vam3, stronger effect = lower value",0.938
same,normalized growth,"S. cerevisiae deletion strains, locus YOR136W, strain idh2, stronger effect = lower value",0.959
same,normalized growth,"S. cerevisiae deletion strains, locus YOR144C, strain elg1, stronger effect = lower value",0.969
same,normalized growth,"S. cerevisiae deletion strains, locus YOR184W, strain ser1, stronger effect = lower value",0.862 (active)
same,normalized growth,"S. cerevisiae deletion strains, locus YOR231W, strain MKK1, stronger effect = lower value",0.777 (active)
same,normalized growth,"S. cerevisiae deletion strains, locus YOR265W, strain rbl2, stronger effect = lower value",0.997
same,normalized growth,"S. cerevisiae deletion strains, locus YOR270C, strain vph1, stronger effect = lower value",0.92
same,normalized growth,"S. cerevisiae deletion strains, locus YOR290C, strain snf2, stronger effect = lower value",0.912
same,normalized growth,"S. cerevisiae deletion strains, locus YOR316C, strain cot1, stronger effect = lower value",0.999
same,normalized growth,"S. cerevisiae deletion strains, locus YPL051W, strain arl3, stronger effect = lower value",0.943
same,normalized growth,"S. cerevisiae deletion strains, locus YPL055C, strain LGE1, stronger effect = lower value",0.882
same,normalized growth,"S. cerevisiae deletion strains, locus YPL078C, strain atp4, stronger effect = lower value",0.932
same,normalized growth,"S. cerevisiae deletion strains, locus YPL106C, strain sse1, stronger effect = lower value",0.889
same,normalized growth,"S. cerevisiae deletion strains, locus YPL240C, strain hsp82, stronger effect = lower value",1.01
same,normalized growth,"S. cerevisiae deletion strains, locus YPL241C, strain CIN2, stronger effect = lower value",0.988
same,normalized growth,"S. cerevisiae deletion strains, locus YPL256C, strain CLN2, stronger effect = lower value",0.909
same,normalized growth,"S. cerevisiae deletion strains, locus YPR119W, strain clb2, stronger effect = lower value",0.989
same,normalized growth,"S. cerevisiae deletion strains, locus YPR141C, strain kar3, stronger effect = lower value",0.993
same,normalized growth,"S. cerevisiae deletion strains, locus YPR163C, strain tif3, stronger effect = lower value",0.993
same,normalized growth,"S. cerevisiae deletion strains, locus YPR167C, strain met16, stronger effect = lower value",0.986
same,normalized growth,"S. cerevisiae deletion strains, strain wtn01, stronger effect = lower value",0.87 (active)
same,normalized growth,"S. cerevisiae strains, strain wild type, stronger effect = lower value",0.99
